Laboratory results as given in PubChem BioAssay (NCI).
The panel holds about 79,000 compounds, 15% with a hit somewhere; the sample as a whole holds those more often. Activity calls are given as the source filed them. Rule as the data show it: active = growth inhibition above about 70%; inactive = the rest.

Assay: NCI Yeast Anticancer Drug Screen. Data for the rad50 strain (AID 155);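 also: 0% = growth of vehicle-only cultures of the same strain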
Settings: S. cerevisiae rad50 strain growth inhibition, hits give high values
Procedure: Growth inhibition of yeast strains with defined genetic alterations is measured as a screen for potential anti-cancer activity. Selected strains with alterations in DNA damage repair or cell cycle control were exposed to compounds and growth inhibition was measured relative to vehicle treated controls. The strain used in this assay is rad50

[1] = at 5.0 µM (retest, dose inferred, filed as 0.5)
[2] = at 50.0 µM (retest, dose inferred, filed as 5.0)

SMILES	growth inhibition (at 1.2 µM)	growth inhibition (at 3.7 µM)	growth inhibition [1]	growth inhibition (at 11.0 µM)	growth inhibition (at 33.0 µM)	growth inhibition [2]	growth inhibition (at 50.0 µM)	growth inhibition (at 100.0 µM)
CCC(/C=C/c1ccccc1)=N\Nc1ccc(Cl)c(Cl)c1	26% (inactive)	36% (inactive)	7% (inactive)	22% (inactive)	89% (active)	89% (active)	95.5% (active)	91% (active)
O=C1c2cccc3cccc(c23)C(=O)N1CCNCCN1C(=O)c2cccc3cccc(c23)C1=O	1% (inactive)	3% (inactive)	19% (inactive)	6% (inactive)	21% (inactive)	84% (active)	86.1% (active)	53% (inactive)
O=C(/C(=C/c1ccc(O)cc1)c1ccccc1)c1ccccc1	-8% (inactive)	-2% (inactive)	27% (inactive)	53% (inactive)	98% (active)	98% (active)	87.5% (active)	93% (active)
COC(=O)C1CCCCC1C(=O)Nc1ccccc1 (stereo not given)	-3% (inactive)	-1% (inactive)	10% (inactive)	0% (inactive)	0% (inactive)	2% (inactive)	20.8% (inactive)	-3% (inactive)
CCN(CC)CCNc1ccc2nc(C)n3c4ccc(OC)cc4c(=O)c1c23	41% (inactive)	45% (inactive)	84% (active)	63% (inactive)	82% (active)	95% (active)	-12.5% (inactive)	87% (active)
